Experimental data reported in PubChem BioAssay (NCATS).
Unmarked numbers belong to inactive results. Results filed as inconclusive are left out. Active and inactive are the calls of the source. Unless noted, calls follow the shape of the dose curve; as a rule, active = well fitted curve in the direction sought with a large enough effect; inconclusive = small, poorly fitted or top-dose-only effect, or another doubt; inactive = no such curve, though single readings can be large; an effect the other way counts as inactive or inconclusive.

What was measured:
[1] = target: Lysosomal acid glucosylceramidase (Homo sapiens) (UniProt P04062); assay: Glucocerebrosidase-p2 (AID 348; in the data active = potency below about 10 µM; also: potency is read from the fitted curve at half-maximal effect); settings: purified GBA, blue fluorogenic substrate, 40 min
Outline: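 Normal human glucocerebrosidase (0.2 nM) with blue fluorogenic substrate (80 uM final) in citrate/phosphate pH 5.9 with 10mM sodium taurocholate, 0.01% tween-20; 40 min RT, NaOH/glycine stop; fluorescence Ex 365/Em 440; AC50 from a titration from 0.6 nM upwards.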

[2] = AP1 Signaling Pathway (AID 357; active = well fitted curve in either direction with a large enough effect, not every such curve was filed as active; also: % is scaled to controls: 0 for no effect and ±100 for the full control effect); settings: ME-180 AP-1-bla reporter, EGF-induced, beta-lactamase ratio, 5 h; at 7.69 µM (top of the series) unless noted
Outline: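 ME-180 cells with beta-lactamase reporter under AP-1 response element, stimulated with EC50 EGF; compounds tested in titration series, 5 h at 37 °C. CCF4 substrate added 2.5 h at room temperature; 460/530 nm emission ratio gave %activity and AC50.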

[3] = target: Cytochrome P450 1A2 (Homo sapiens) (UniProt P05177); assay: p450-cyp1a2 (AID 410; calls by dose curve; also: potency is read from the fitted curve at half-maximal effect); settings: recombinant CYP1A2, luciferin-ME demethylation, luminescence; series mostly up to 57 µM
Outline: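 20nM CYP1A2, 100uM Luciferin-ME (=Km), 100mM KPO4; cpd 10 min RT; +NADPH regen, 60 min RT; stop/detect 20 min; luminescence. Normalized to furafylline 57 uM = full inhibition.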

[4] = NFAT Signaling Pathway (AID 444; active = well fitted curve in either direction with a large enough effect, not every such curve was filed as active;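 also: carbachol stimulus at about its EC50 of 1 µM final; % is scaled to controls: 0 for no effect and ±100 for the full control effect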); settings: Jurkat NFAT-bla M1, carbachol, beta-lactamase ratio, 5 h; at 7.69 µM (top of the series) unless noted
Outline: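 Jurkat cells carrying an NFAT-driven β-lactamase reporter and co-transfected muscarinic M1 receptor were treated with compound plus carbachol (1 uM final, an EC50 level) for 5 h at 37 °C. CCF4 loading followed for 1 h at RT; 460/530 nm ratio gave %activity.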

[5] = Stat Signaling Pathway (AID 446; active = well fitted curve in either direction with a large enough effect, not every such curve was filed as active;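 also: ME-180 cervical cancer cells given 40 pM IL-6 alongside compound; SIE-controlled beta-lactamase reporter measured as 460/530 nm FRET emission ratio; % is scaled to controls: 0 for no effect and ±100 for the full control effect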); settings: ME-180 (cervical carcinoma) SIE beta-lactamase reporter, IL-6 stimulated, 5 h; series mostly up to 7.69 µM
Outline: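 Normalization used AC90 stimulation (300 pM IL-6) and AC90 inhibition (125 nM pan-JAK inhibitor at 40 pM IL-6). The underlying signal is SIE-driven beta-lactamase in ME-180 cells after 5 h IL-6 exposure with compound.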

[6] = target: Glucocorticoid receptor (Homo sapiens) (UniProt P04150); assay: GR-GFP Redistribution (AID 450;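 active = compounds whose dose series gives a full or clear partial fitted curve of increased nuclear translocation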; also: potency is read from the fitted curve at half-maximal effect); settings: U2OS GR-GFP nuclear translocation, laser cytometry, 2 h
[7] = target: Glucocorticoid receptor (Homo sapiens) (UniProt P04150); assay: GR-EFC Redistribution (AID 451; calls by dose curve; also: potency is read from the fitted curve at half-maximal effect); settings: CHO-K1 GR-EFC translocation, beta-gal luminescence, 2 h
Outline: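 CHO-K1 cells stably expressing nuclear-localized β-gal enzyme acceptor and GR fused C-terminally to the enzyme donor fragment; ligand-driven nuclear translocation restores β-gal by complementation. Compounds titrated up to 46 uM final, 2 h at 37 °C; luminescence read.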

[8] = target: Mitogen-activated protein kinase 10 (Mus musculus) (UniProt Q61831); assay: JNK3 AlphaScreen Assay (AID 530; active = well fitted curve in either direction with a large enough effect, not every such curve was filed as active;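 also: kinase came from lysate of stimulated human HepG2 cells; signal reports phosphorylation of biotinylated GST-cJun 1-79 at Ser73 with 10 µM ATP; % is scaled to controls: 0 for no effect and ±100 for the full control effect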); settings: JNK3 lysate, c-Jun phosphorylation; series mostly up to 57.1 µM
Outline: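 Biotinylated GST-cJun(1-79) served as substrate for JNK3 in HepG2 lysates stimulated with IL-1beta and TNF-alpha. ATP was 10 uM final, pH 7.6. Ser73 phosphorylation was quantified by AlphaScreen (680 nm excitation).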

[9] = target: Cytochrome P450 3A4 (Homo sapiens) (UniProt P08684); assay: qHTS Assay for Inhibitors and Substrates of Cytochrome P450 3A4 (AID 884); settings: recombinant CYP3A4, Luciferin-PPXE luminescence; series mostly up to 57.1 µM; also: potency is read from the fitted curve at half-maximal effect; nearly all actives have a fitted effect of over 50% in size
Outline: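 Luminescent readout of luciferin produced by CYP3A4 (20 nM) dealkylation of Luciferin-PPXE, 25 uM (its KM). NADPH-driven reaction ran 60 min at RT after 10 min compound preincubation; data scaled to 57 uM ketoconazole as 100% inhibition.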

[10] = target: Cytochrome P450 3A4 (Homo sapiens) (UniProt P08684); assay: qHTS Assay for Activators of Cytochrome P450 3A4 (AID 885); settings: recombinant CYP3A4, Luciferin-PPXE luminescence, 60 min; series mostly up to 57.1 µM; also: nearly all actives have a fitted effect of over 65% in size
Outline: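 Human CYP3A4 dealkylates Luciferin-PPXE to luciferin, which luciferase detection converts to light. Substrate was at its KM (25uM), buffer 200mM KPO4, reaction 60 min at RT.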

[11] = target: Cytochrome P450 2D6 (Homo sapiens) (UniProt P10635); assay: qHTS Assay for Inhibitors and Substrates of Cytochrome P450 2D6 (AID 891); settings: recombinant CYP2D6, luciferin-ME EGE luminescence; series mostly up to 57.1 µM; also: potency is read from the fitted curve at half-maximal effect; nearly all actives have a fitted effect of over 60% in size
Outline: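 Luminescent read-out of luciferin formed by 5 nM human CYP2D6 demethylating 30 uM Luciferin-ME EGE (Km level) over 60 min at room temperature after NADPH regeneration addition. Data normalized to full inhibition by 1.43 uM quinidine.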

[12] = target: Dual specificity protein kinase CLK4 (Homo sapiens) (UniProt Q9HAZ1); assay: qHTS Assay for Inhibitors of CDC-like Kinase 4 (ADP-Glo Assay) (AID 1771); settings: recombinant CLK4, ADP-Glo luminescence; series mostly up to 80 µM; also: nearly all actives have a fitted effect of over 70% in size; also: potency is read from the fitted curve at half-maximal effect
Outline: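 25 nM Clk4, 100 uM RS peptide, 1 uM ATP (final); 2 mM MgCl2, 0.5 mM EGTA, 2.5 mM DTT, 0.01% Triton X-100; 1 hr RT. ADP-Glo readout: ATP depletion 45 min, conversion/luciferase 30 min, luminescence.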

[13] = target: Dual specificity protein kinase CLK4 (Homo sapiens) (UniProt Q9HAZ1); assay: qHTS Assay for Inhibitors of CDC-like Kinase 4 (ADP-FP Assay) (AID 1795); settings: Transcreener ADP fluorescence polarization; series mostly up to 50 µM; also: nearly all actives have a fitted effect of over 60% in size; also: potency is read from the fitted curve at half-maximal effect
Outline: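 Kinase activity was measured as ADP production using Transcreener orange tracer (4 nM) and ADP antibody (1 ug/mL) fluorescence polarization, with ADP calculated from a calibration curve. The 1 h reaction contained 6.25 nM Clk4, 1 uM ATP and 100 uM RS peptide at pH 7.5 with Mg2+.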

[14] = target: Ubiquitin carboxyl-terminal hydrolase 1 (Homo sapiens) (UniProt O94782); assay: Inhibitors of USP1/UAF1: Pilot qHTS (AID 504865); settings: purified USP1/UAF1, Ub-rhodamine cleavage fluorescence; series mostly up to 54.9 µM;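 also: rhodamine fluorescence freed from ubiquitin-rhodamine substrate followed over time; top concentration of the series differs between compounds; % is scaled to controls: 0 for no effect and ±100 for the full control effect; nearly all actives have a fitted effect of over 35% in size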
Outline: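 Deubiquitinase activity followed as kinetic rhodamine fluorescence release from 150 nM Ub-Rho. 1 nM USP1/UAF1 with compound, after 15 min room-temperature preincubation, in HEPES pH 7.8 buffer containing TCEP, EDTA, BSA and Tween-20.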

[15] = target: 3',5'-cyclic-AMP phosphodiesterase 4B (Homo sapiens) (UniProt Q07343); assay: qHTS Assay for Inhibitors of PDE-IV (AID 607; active = well fitted activation curve with a large enough effect in the main read-out, with a control signal flat, not every such curve was filed as active; also: % of control where 0% means no effect); settings: HEK293 ACTOne CNG channel cells, membrane potential fluorescence; series mostly up to 22.9 µM
Outline: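 HEK293 ACTOne cells with CNG channel (1000/well), endogenous PDE4; membrane potential dye, compounds up to 22.9 uM final. Fluorescence Ex 535/Em 590; RO 20-1724 (100 uM final) as reference.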

[16] = target: Dual specificity protein kinase CLK4 (Homo sapiens) (UniProt Q9HAZ1); assay: qHTS Assay for Inhibitors of CDC-like Kinase 4 (Kinase-Glo Assay) (AID 1770); settings: recombinant Clk4, Kinase-Glo ATP depletion luminescence; series mostly up to 66.7 µM; also: nearly all actives have a fitted effect of over 65% in size; also: potency is read from the fitted curve at half-maximal effect
Outline: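 Luminescent ATP-depletion read-out (Kinase-Glo) after 4.5 h room-temperature reaction of Clk4 (25 nM final) with RS peptide (100 uM) and ATP (1 uM), pH 7.5 Tris buffer with MgCl2 and DTT.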

[17] = target: Cytochrome P450 2C19 (Homo sapiens) (UniProt P33261); assay: qHTS Assay for Inhibitors and Substrates of Cytochrome P450 2C19 (AID 899); settings: recombinant CYP2C19, luciferin-H EGE luminescence; series mostly up to 57.1 µM; also: nearly all actives have a fitted effect of over 60% in size; also: potency is read from the fitted curve at half-maximal effect
Outline: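 Human CYP2C19 (5nM) with Luciferin-H EGE at 10uM (its KM) in 50mM KPO4 was preincubated with compound for 10 min at 37C. NADPH regeneration started a 60 min 37C reaction. Luciferin was read by luminescence, normalized to 57uM ketoconazole.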

Sequence of Cytochrome P450 1A2 (Homo sapiens) (P05177 whole entry, looked up): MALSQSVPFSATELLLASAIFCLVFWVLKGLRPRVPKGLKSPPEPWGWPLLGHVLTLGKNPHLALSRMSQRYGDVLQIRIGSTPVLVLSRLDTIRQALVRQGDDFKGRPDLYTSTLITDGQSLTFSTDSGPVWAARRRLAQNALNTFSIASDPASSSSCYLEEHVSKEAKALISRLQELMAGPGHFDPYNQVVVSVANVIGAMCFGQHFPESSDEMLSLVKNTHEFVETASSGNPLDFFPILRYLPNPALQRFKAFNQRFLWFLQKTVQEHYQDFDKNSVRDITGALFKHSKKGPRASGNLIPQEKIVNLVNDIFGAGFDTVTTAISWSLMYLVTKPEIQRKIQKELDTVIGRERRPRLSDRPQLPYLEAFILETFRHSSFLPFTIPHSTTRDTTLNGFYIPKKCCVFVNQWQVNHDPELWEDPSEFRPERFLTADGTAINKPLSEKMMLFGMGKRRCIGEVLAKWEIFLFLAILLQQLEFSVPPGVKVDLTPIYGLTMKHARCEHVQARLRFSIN
Sequence of Lysosomal acid glucosylceramidase (Homo sapiens) (P04062 whole entry, looked up): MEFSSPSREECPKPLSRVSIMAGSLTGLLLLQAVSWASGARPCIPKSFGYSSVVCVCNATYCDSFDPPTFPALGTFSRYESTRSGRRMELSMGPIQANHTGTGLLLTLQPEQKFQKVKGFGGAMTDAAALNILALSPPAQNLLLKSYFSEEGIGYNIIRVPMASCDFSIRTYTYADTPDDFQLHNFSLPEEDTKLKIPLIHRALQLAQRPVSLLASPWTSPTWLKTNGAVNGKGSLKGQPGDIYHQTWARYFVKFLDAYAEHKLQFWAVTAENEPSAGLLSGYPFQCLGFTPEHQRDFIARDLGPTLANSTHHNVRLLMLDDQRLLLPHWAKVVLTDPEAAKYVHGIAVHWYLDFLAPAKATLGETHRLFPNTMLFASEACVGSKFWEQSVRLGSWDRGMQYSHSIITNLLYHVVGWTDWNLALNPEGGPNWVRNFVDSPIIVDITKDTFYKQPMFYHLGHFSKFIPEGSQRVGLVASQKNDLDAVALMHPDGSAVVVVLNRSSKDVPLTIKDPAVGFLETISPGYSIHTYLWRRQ
Sequence of Glucocorticoid receptor (Homo sapiens) (P04150 whole entry, looked up, the tested form may be a part): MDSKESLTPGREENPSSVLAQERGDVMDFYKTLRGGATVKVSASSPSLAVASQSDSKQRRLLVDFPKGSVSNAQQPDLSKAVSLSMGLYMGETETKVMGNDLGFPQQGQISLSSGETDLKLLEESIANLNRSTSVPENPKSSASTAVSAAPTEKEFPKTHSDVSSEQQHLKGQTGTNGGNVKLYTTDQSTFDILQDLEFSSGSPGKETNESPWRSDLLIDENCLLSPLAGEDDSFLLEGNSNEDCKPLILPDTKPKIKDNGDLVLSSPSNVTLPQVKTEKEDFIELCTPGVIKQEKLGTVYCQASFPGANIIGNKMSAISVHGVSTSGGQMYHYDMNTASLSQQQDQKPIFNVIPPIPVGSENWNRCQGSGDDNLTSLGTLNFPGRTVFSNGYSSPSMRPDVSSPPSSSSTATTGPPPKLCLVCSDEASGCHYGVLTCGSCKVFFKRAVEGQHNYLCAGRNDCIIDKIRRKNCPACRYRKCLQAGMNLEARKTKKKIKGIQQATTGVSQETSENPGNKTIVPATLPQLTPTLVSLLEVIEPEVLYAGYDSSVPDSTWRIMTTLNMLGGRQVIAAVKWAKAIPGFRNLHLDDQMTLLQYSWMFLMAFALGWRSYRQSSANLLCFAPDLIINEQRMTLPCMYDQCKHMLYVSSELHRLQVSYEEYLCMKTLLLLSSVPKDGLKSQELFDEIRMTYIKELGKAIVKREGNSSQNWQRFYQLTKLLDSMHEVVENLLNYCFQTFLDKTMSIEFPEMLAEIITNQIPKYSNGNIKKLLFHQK
Sequence of Cytochrome P450 2C19 (Homo sapiens) (P33261 whole entry, looked up): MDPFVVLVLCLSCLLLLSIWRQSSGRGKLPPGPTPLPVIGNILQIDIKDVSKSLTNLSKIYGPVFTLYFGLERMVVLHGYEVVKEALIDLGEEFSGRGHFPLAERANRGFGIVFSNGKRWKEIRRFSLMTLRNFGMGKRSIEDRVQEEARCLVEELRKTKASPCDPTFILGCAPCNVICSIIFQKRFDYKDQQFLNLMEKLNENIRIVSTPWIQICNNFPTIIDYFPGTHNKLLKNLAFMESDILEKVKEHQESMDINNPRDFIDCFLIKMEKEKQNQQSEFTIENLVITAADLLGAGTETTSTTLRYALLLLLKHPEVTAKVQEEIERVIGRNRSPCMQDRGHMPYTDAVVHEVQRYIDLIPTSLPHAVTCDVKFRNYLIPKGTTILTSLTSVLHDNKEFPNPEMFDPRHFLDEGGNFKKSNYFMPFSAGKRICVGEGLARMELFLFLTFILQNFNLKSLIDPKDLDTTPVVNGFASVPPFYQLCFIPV
Sequence of 3',5'-cyclic-AMP phosphodiesterase 4B (Homo sapiens) (Q07343 whole entry, looked up): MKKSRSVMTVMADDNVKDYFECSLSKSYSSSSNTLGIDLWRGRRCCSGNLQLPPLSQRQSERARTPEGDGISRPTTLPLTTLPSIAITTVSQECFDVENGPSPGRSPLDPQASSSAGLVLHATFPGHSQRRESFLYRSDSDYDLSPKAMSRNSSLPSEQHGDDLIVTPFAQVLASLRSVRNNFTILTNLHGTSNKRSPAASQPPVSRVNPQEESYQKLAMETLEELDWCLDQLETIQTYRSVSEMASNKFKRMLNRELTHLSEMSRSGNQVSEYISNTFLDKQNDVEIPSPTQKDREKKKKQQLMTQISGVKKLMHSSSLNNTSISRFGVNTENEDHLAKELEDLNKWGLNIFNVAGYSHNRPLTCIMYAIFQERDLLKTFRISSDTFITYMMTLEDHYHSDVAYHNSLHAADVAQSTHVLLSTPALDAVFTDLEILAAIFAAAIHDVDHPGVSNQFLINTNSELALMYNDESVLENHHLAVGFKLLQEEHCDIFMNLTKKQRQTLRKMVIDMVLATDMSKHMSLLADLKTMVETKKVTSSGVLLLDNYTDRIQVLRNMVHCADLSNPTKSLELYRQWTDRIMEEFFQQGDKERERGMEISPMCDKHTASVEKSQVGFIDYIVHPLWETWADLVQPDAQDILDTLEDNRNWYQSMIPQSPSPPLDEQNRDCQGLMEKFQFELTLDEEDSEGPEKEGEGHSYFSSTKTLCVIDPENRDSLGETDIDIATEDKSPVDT
Sequence of Ubiquitin carboxyl-terminal hydrolase 1 (Homo sapiens) (O94782 whole entry, looked up): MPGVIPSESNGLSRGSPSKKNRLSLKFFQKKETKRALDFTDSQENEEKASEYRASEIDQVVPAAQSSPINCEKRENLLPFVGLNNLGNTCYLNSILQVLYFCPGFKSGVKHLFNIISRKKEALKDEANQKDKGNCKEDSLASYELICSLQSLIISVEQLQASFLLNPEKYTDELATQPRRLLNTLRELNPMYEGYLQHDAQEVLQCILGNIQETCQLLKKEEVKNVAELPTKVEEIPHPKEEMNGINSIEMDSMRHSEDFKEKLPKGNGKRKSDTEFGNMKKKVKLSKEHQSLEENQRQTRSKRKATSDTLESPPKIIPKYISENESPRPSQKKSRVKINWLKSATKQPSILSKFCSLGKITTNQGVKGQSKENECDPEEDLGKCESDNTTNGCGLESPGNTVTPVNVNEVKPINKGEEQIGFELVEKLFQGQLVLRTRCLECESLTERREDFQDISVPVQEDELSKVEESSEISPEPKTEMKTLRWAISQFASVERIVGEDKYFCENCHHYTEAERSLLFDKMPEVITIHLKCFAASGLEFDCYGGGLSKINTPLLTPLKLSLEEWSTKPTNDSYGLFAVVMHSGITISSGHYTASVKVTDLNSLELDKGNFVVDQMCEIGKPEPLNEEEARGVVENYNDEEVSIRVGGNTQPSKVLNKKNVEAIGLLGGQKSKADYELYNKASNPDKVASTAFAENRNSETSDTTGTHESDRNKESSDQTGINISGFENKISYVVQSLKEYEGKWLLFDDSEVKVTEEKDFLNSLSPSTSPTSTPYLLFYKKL
Sequence of Dual specificity protein kinase CLK4 (Homo sapiens) (Q9HAZ1 whole entry, looked up): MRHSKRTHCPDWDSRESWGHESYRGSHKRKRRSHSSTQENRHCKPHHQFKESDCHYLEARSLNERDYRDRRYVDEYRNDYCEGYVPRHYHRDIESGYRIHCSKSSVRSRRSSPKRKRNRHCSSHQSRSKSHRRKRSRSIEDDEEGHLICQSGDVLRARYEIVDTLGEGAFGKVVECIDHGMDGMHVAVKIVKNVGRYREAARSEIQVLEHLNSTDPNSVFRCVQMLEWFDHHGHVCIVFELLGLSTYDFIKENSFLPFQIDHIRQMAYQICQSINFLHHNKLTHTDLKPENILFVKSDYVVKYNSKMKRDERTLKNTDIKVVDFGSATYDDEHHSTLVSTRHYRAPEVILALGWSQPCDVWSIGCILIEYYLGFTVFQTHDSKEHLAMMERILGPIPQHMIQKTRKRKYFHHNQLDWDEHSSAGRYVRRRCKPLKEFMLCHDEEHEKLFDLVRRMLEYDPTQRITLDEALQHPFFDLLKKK
Sequence of Cytochrome P450 3A4 (Homo sapiens) (P08684 whole entry, looked up): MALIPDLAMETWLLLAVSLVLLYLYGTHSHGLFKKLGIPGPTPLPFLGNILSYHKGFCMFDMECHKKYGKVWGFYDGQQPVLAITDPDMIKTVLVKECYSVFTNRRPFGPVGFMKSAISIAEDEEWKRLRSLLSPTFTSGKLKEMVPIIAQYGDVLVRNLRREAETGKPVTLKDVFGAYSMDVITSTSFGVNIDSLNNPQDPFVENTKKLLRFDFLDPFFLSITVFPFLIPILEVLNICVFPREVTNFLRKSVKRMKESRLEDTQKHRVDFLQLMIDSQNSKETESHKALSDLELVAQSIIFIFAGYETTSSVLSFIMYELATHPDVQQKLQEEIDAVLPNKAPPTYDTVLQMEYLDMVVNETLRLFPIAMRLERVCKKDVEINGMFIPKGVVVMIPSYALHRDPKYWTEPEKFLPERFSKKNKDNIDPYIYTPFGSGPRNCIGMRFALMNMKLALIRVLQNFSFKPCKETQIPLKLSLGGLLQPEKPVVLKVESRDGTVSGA

Compound | Potency [1] | activity change, negative = inhibition [2] | Potency [3] | activity change, negative = inhibition [4] | outcome [5] | Potency [6] | Potency [7] | Potency [8] | Potency [9] | outcome [10] | Potency [11] | Potency [12] | Potency [13] | Potency [14] | Potency [15] | Potency [16] | Potency [17]
COc1ccccc1CNc1ncncc1-c1ccc2c(c1)OCO2 | > 11.4 µM | -21.5% | 0.158 µM (active) | -11.1% | inactive | > 46 µM | > 46 µM | inactive | 0.199 µM (active) | inactive | 2.51 µM (active) | 2 µM (active) | 1 µM (active) | inactive | – | – | –
COc1cccc(-c2nc(NCCN3CCOCC3)c3ccccc3n2)c1 | > 11.4 µM | 6.11% | – | -2.08% | inactive | > 46 µM | > 46 µM | inactive | – | inactive | – | 15.8 µM (active) | – | inactive | inactive | 15.8 µM (active) | –
CN(C)c1ccc(-c2nccc(Nc3ccc(F)cc3)n2)cc1 | – | -4.1% | 0.501 µM (active) | -29.4% | inactive | > 46 µM | > 46 µM | inactive | – | inactive | – | 14.1 µM (active) | – | – | inactive | 17.8 µM (active) | 3.16 µM (active)
CN(C)c1nc(-c2ccc3c(c2)OCO3)nc2ccccc12 | > 11.4 µM | 9.5% | – | -16.9% | inactive | > 46 µM | > 46 µM | inactive | – | – | – | – | inactive | – | – | inactive | –
COc1ccccc1CNc1ncncc1-c1ccccc1C(F)(F)F | > 11.4 µM | -7.72% | 15.8 µM (active) | -21.7% | inactive | – | > 46 µM | inactive | 0.0794 µM (active) | inactive | 2 µM (active) | inactive | inactive | inactive | inactive | – | 1.58 µM (active)
COCCn1c(=O)c(-c2cccc(C#N)c2)nc2cnc(OCc3ccccc3)nc21 | > 11.4 µM | -20.4% | 12.6 µM (active) | -5.35% | – | – | > 46 µM | inactive | – | inactive | – | inactive | inactive | inactive | – | – | inactive
COc1ccccc1-c1nccc(NCc2cccs2)n1 | > 2.29 µM | 15.8% | – | -12.7% | inactive | > 46 µM | > 46 µM | inactive | – | – | – | inactive | – | – | – | inactive | –
CCNc1ncc2nc(C)c(=O)n(CCc3ccccc3)c2n1 | – | -15.2% | 1.58 µM (active) | -12.8% | inactive | > 9.22 µM | > 46 µM | inactive | – | inactive | – | 7.94 µM (active) | – | inactive | – | 7.94 µM (active) | 0.316 µM (active)
COc1ccc(CNc2ncncc2-c2ccccc2OC)c(OC)c1 | – | -23.4% | 5.01 µM (active) | -12.1% | inactive | > 46 µM | > 46 µM | inactive | 0.316 µM (active) | inactive | – | inactive | – | inactive | – | inactive | 2 µM (active)
c1ccc2c(NCCN3CCOCC3)nc(-c3ccc4c(c3)OCO4)nc2c1 | > 11.4 µM | -11.7% | – | 12.2% | inactive | > 46 µM | > 46 µM | inactive | – | – | – | – | inactive | inactive | inactive | inactive | –
COc1ccc2[nH]cc(CCNc3ncncc3-c3ccoc3)c2c1 | > 11.4 µM | – | – | -12% | inactive | – | > 46 µM | inactive | – | – | – | 15.8 µM (active) | – | inactive | inactive | 14.1 µM (active) | –
COc1ccc2[nH]cc(CCNc3cc(-c4cccc(C#N)c4)ncn3)c2c1 | > 11.4 µM | -15.9% | 0.794 µM (active) | – | inactive | – | > 46 µM | inactive | 3.98 µM (active) | inactive | – | 31.6 µM (active) | – | inactive | inactive | 25.1 µM (active) | 7.94 µM (active)
O=c1c(-c2ccccc2)nc2cnc(Oc3ccccc3)nc2n1C[C@H]1CCCO1 | > 11.4 µM | 180% | – | 4.49% | inactive | > 9.22 µM | > 46 µM | inactive | – | – | – | inactive | – | – | – | inactive | –
COc1ccccc1CNc1ccnc(-c2cccc(NS(C)(=O)=O)c2)n1 | > 11.4 µM | -17.8% | – | 2.18% | inactive | > 46 µM | > 46 µM | inactive | – | – | – | 25.1 µM (active) | – | – | – | 28.2 µM (active) | –
COc1ccccc1CNc1ncnc2ccc(-c3ccc(C(=O)N(C)C)cc3)cc12 | – | – | 12.6 µM (active) | 14.5% | inactive | – | > 46 µM | inactive | – | inactive | – | – | inactive | inactive | – | inactive | –
